# Test results published in the supplement of paper PMC4466140.
# B1: unnamed (peptide)
# chain: VQPTAAPATPPRHIS
# B2: unnamed (peptide)
# chain: EREKALPPIPFTTTL
# B3: unnamed (peptide)
# chain: DDEDVPPQLPTRTKS
# Target: AgAbp1
# Assay: SPOT peptide array binding signal intensity (averaged, normalized) (arbitrary units (background-subtracted, floor 0; scale differs between SH3 domains)); higher = stronger binding of the SH3 domain to the peptide
# Outline: (§1)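 SH3 domains from four yeast species were expressed as GST fusions in E. coli BL21(DE3) and purified on glutathione Sepharose. Each was incubated at 10 μg/ml overnight at 4°C in TBS-based blocking buffer on cellulose membranes bearing synthetic 15-mer peptides, in which serines replaced cysteines. Bound protein was detected with anti-GST antibody, an HRP anti-mouse secondary and luminol, then imaged and quantified with Genespotter. The binding signal is the normalized, background-subtracted spot intensity averaged over replicates, in arbitrary units that are not the same from one domain to another.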
row,Binder,SPOT peptide array binding signal intensity
1,B1,≤ 0
2,B3,≤ 0

# Target: AgBbc1
# Assay: as above
# Outline: as §1
row,Binder,SPOT peptide array binding signal intensity
1,B1,≤ 0
2,B3,14.5

# Target: AgBem1-D1
# Assay: as above
# Outline: as §1
row,Binder,SPOT peptide array binding signal intensity
1,B1,≤ 0
2,B3,1

# Target: AgBzz1-D1
# Assay: as above
# Outline: as §1
row,Binder,SPOT peptide array binding signal intensity
1,B1,≤ 0
2,B3,28

# Target: AgBzz1-D2
# Assay: as above
# Outline: as §1
row,Binder,SPOT peptide array binding signal intensity
1,B1,≤ 0
2,B3,11.5

# Target: AgCyk3
# Assay: as above
# Outline: as §1
row,Binder,SPOT peptide array binding signal intensity
1,B1,≤ 0
2,B3,≤ 0

# Target: AgFus1
# Assay: as above
# Outline: as §1
row,Binder,SPOT peptide array binding signal intensity
1,B1,≤ 0
2,B3,6.5

# Target: AgHof1
# Assay: as above
# Outline: as §1
row,Binder,SPOT peptide array binding signal intensity
1,B1,≤ 0
2,B3,28

# Target: AgHse1
# Assay: as above
# Outline: as §1
row,Binder,SPOT peptide array binding signal intensity
1,B1,5.5
2,B3,17

# Target: AgLsb1
# Assay: as above
# Outline: as §1
row,Binder,SPOT peptide array binding signal intensity
1,B1,8
2,B3,14

# Target: AgLsb4
# Assay: as above
# Outline: as §1
row,Binder,SPOT peptide array binding signal intensity
1,B1,964
2,B3,6150

# Target: AgMyo5
# Assay: as above
# Outline: as §1
row,Binder,SPOT peptide array binding signal intensity
1,B1,≤ 0
2,B3,1.75

# Target: AgNbp2
# Assay: as above
# Outline: as §1
row,Binder,SPOT peptide array binding signal intensity
1,B1,≤ 0
2,B3,≤ 0

# Target: AgRvs167
# Assay: as above
# Outline: as §1
row,Binder,SPOT peptide array binding signal intensity
1,B1,43.6
2,B3,53.2

# Target: AgSho1
# Assay: as above
# Outline: as §1
row,Binder,SPOT peptide array binding signal intensity
1,B1,≤ 0
2,B3,10

# Target: AgSla1-D1-D2
# Assay: as above
# Outline: as §1
row,Binder,SPOT peptide array binding signal intensity
1,B1,≤ 0
2,B3,≤ 0

# Target: AgSla1-D3
# Assay: as above
# Outline: as §1
row,Binder,SPOT peptide array binding signal intensity
1,B1,≤ 0
2,B3,≤ 0

# Target: CaAbp1-D1
# Assay: as above
# Outline: as §1
row,Binder,SPOT peptide array binding signal intensity
1,B1,≤ 0
2,B3,≤ 0

# Target: CaAbp1-D2
# Assay: as above
# Outline: as §1
row,Binder,SPOT peptide array binding signal intensity
1,B1,≤ 0
2,B3,≤ 0

# Target: CaBbc1
# Assay: as above
# Outline: as §1
row,Binder,SPOT peptide array binding signal intensity
1,B1,78.6
2,B3,45

# Target: CaBem1-D1
# Assay: as above
# Outline: as §1
row,Binder,SPOT peptide array binding signal intensity
1,B1,5
2,B3,9.5

# Target: CaBzz1-D1
# Assay: as above
# Outline: as §1
row,Binder,SPOT peptide array binding signal intensity
1,B1,≤ 0
2,B3,≤ 0

# Target: CaBzz1-D2
# Assay: as above
# Outline: as §1
row,Binder,SPOT peptide array binding signal intensity
1,B1,≤ 0
2,B3,≤ 0

# Target: CaCyk3
# Assay: as above
# Outline: as §1
row,Binder,SPOT peptide array binding signal intensity
1,B1,≤ 0
2,B3,3

# Target: CaFus1
# Assay: as above
# Outline: as §1
row,Binder,SPOT peptide array binding signal intensity
1,B1,≤ 0
2,B3,78

# Target: CaHof1
# Assay: as above
# Outline: as §1
row,Binder,SPOT peptide array binding signal intensity
1,B1,≤ 0
2,B3,7.5

# Target: CaHse1
# Assay: as above
# Outline: as §1
row,Binder,SPOT peptide array binding signal intensity
1,B1,5.25
2,B3,27

# Target: CaLsb1
# Assay: as above
# Outline: as §1
row,Binder,SPOT peptide array binding signal intensity
1,B1,≤ 0
2,B3,6.5

# Target: CaLsb4
# Assay: as above
# Outline: as §1
row,Binder,SPOT peptide array binding signal intensity
1,B1,2000
2,B3,6780

# Target: CaMyo5
# Assay: as above
# Outline: as §1
row,Binder,SPOT peptide array binding signal intensity
1,B1,≤ 0
2,B3,2

# Target: SpBzz1-D2
# Assay: as above
# Outline: as §1
row,Binder,SPOT peptide array binding signal intensity
1,B2,≤ 0
2,B3,≤ 0

# Target: SpCyk3
# Assay: as above
# Outline: as §1
row,Binder,SPOT peptide array binding signal intensity
1,B2,3.5
2,B3,≤ 0

# Target: SpHof1
# Assay: as above
# Outline: as §1
row,Binder,SPOT peptide array binding signal intensity
1,B2,1190
2,B3,16.8

# Target: SpHof1-2
# Assay: as above
# Outline: as §1
row,Binder,SPOT peptide array binding signal intensity
1,B2,1870
2,B3,7

# Target: SpHof1-3
# Assay: as above
# Outline: as §1
row,Binder,SPOT peptide array binding signal intensity
1,B2,3060
2,B3,6

# Target: SpHse1
# Assay: as above
# Outline: as §1
row,Binder,SPOT peptide array binding signal intensity
1,B2,29.2
2,B3,7

# Target: SpLsb1
# Assay: as above
# Outline: as §1
row,Binder,SPOT peptide array binding signal intensity
1,B2,≤ 0
2,B3,27.5

# Target: SpLsb4
# Assay: as above
# Outline: as §1
row,Binder,SPOT peptide array binding signal intensity
1,B2,7
2,B3,7620

# Target: SpMyo1
# Assay: as above
# Outline: as §1
row,Binder,SPOT peptide array binding signal intensity
1,B2,32.5
2,B3,≤ 0

# Target: SpNbp2
# Assay: as above
# Outline: as §1
row,Binder,SPOT peptide array binding signal intensity
1,B2,≤ 0
2,B3,8

# Target: SpPex13
# Assay: as above
# Outline: as §1
row,Binder,SPOT peptide array binding signal intensity
1,B2,1
2,B3,≤ 0

# Target: SpRvs167
# Assay: as above
# Outline: as §1
row,Binder,SPOT peptide array binding signal intensity
1,B2,38.7
2,B3,1800

# Target: SpSla1-D1-D2
# Assay: as above
# Outline: as §1
row,Binder,SPOT peptide array binding signal intensity
1,B2,9
2,B3,≤ 0

# Target: SpSla1-D3
# Assay: as above
# Outline: as §1
row,Binder,SPOT peptide array binding signal intensity
1,B2,0.5
2,B3,3

# Target: CaNbp2
# Assay: as above
# Outline: as §1
row,Binder,SPOT peptide array binding signal intensity
1,B3,≤ 0

# Target: CaRvs167
# Assay: as above
# Outline: as §1
row,Binder,SPOT peptide array binding signal intensity
1,B3,1080

# Target: CaRvs167-3
# Assay: as above
# Outline: as §1
row,Binder,SPOT peptide array binding signal intensity
1,B3,3.5

# Target: CaSho1
# Assay: as above
# Outline: as §1
row,Binder,SPOT peptide array binding signal intensity
1,B3,≤ 0

# Target: CaSla1-D1-D2
# Assay: as above
# Outline: as §1
row,Binder,SPOT peptide array binding signal intensity
1,B3,≤ 0

# Target: CaSla1-D3
# Assay: as above
# Outline: as §1
row,Binder,SPOT peptide array binding signal intensity
1,B3,≤ 0

# Target: ScAbp1
# Assay: as above
# Outline: as §1
row,Binder,SPOT peptide array binding signal intensity
1,B3,≤ 0

# Target: ScBbc1
# Assay: as above
# Outline: as §1
row,Binder,SPOT peptide array binding signal intensity
1,B3,0.5

# Target: ScBem1-D1
# Assay: as above
# Outline: as §1
row,Binder,SPOT peptide array binding signal intensity
1,B3,≤ 0

# Target: ScBzz1-D1
# Assay: as above
# Outline: as §1
row,Binder,SPOT peptide array binding signal intensity
1,B3,6

# Target: ScBzz1-D2
# Assay: as above
# Outline: as §1
row,Binder,SPOT peptide array binding signal intensity
1,B3,22

# Target: ScCyk3
# Assay: as above
# Outline: as §1
row,Binder,SPOT peptide array binding signal intensity
1,B3,1

# Target: ScFus1
# Assay: as above
# Outline: as §1
row,Binder,SPOT peptide array binding signal intensity
1,B3,6

# Target: ScHof1
# Assay: as above
# Outline: as §1
row,Binder,SPOT peptide array binding signal intensity
1,B3,16.5

# Target: ScHse1
# Assay: as above
# Outline: as §1
row,Binder,SPOT peptide array binding signal intensity
1,B3,23.5

# Target: ScLsb1
# Assay: as above
# Outline: as §1
row,Binder,SPOT peptide array binding signal intensity
1,B3,576

# Target: ScLsb2
# Assay: as above
# Outline: as §1
row,Binder,SPOT peptide array binding signal intensity
1,B3,≤ 0

# Target: ScLsb3
# Assay: as above
# Outline: as §1
row,Binder,SPOT peptide array binding signal intensity
1,B3,9300

# Target: ScLsb4
# Assay: as above
# Outline: as §1
row,Binder,SPOT peptide array binding signal intensity
1,B3,3020

# Target: ScMyo3
# Assay: as above
# Outline: as §1
row,Binder,SPOT peptide array binding signal intensity
1,B3,≤ 0

# Target: ScMyo5
# Assay: as above
# Outline: as §1
row,Binder,SPOT peptide array binding signal intensity
1,B3,≤ 0

# Target: ScNbp2
# Assay: as above
# Outline: as §1
row,Binder,SPOT peptide array binding signal intensity
1,B3,≤ 0

# Target: ScPex13
# Assay: as above
# Outline: as §1
row,Binder,SPOT peptide array binding signal intensity
1,B3,1570

# Target: ScRvs167
# Assay: as above
# Outline: as §1
row,Binder,SPOT peptide array binding signal intensity
1,B3,1980

# Target: ScSho1
# Assay: as above
# Outline: as §1
row,Binder,SPOT peptide array binding signal intensity
1,B3,6

# Target: ScSla1-D1-D2
# Assay: as above
# Outline: as §1
row,Binder,SPOT peptide array binding signal intensity
1,B3,1

# Target: ScSla1-D3
# Assay: as above
# Outline: as §1
row,Binder,SPOT peptide array binding signal intensity
1,B3,0.5

# Target: SpAbp1-D1
# Assay: as above
# Outline: as §1
row,Binder,SPOT peptide array binding signal intensity
1,B3,≤ 0

# Target: SpBbc1
# Assay: as above
# Outline: as §1
row,Binder,SPOT peptide array binding signal intensity
1,B3,3.75

# Target: SpBzz1-D1
# Assay: as above
# Outline: as §1
row,Binder,SPOT peptide array binding signal intensity
1,B3,0.5
